p53ts 39C tox: p53ts cell cytotoxicity, nonpermissive temperature | H1299-p53A138V viability at 39C, ATP luminescence, 24 h | Potency, µM (series often up to 46.1 µM), inactives show top-dose activity change, negative = cell killing, actives largely listed as cytotoxic | 130,000 tested, 1.5% active | AID 902; further: on the % scale 0 is the no-effect control and ±100 the full control effect; nearly all actives have a fitted effect of over 55% in size
Peg3 imprint: genomic imprint erasure induction. mouse ES Peg3-LacZ reporter, beta-gal luminescence, 40 h. Potency, µM (titrated, usually from 60.7 µM), for the others: top-dose activity change, positive = activation, usual class: activators. 110,000 tested, 0.02% active. AID 1948
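Readout: BetaGlo luminescence (5 min, room temp) for LacZ from the normally silent maternal Peg3 allele in female Peg3LacZ-Neo ES cells. Cells 300/well, 40 h, 37C, 5% CO2. Data normalized per plate to negative controls.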
p53ts 32C tox: cytotoxicity in p53ts cells at permissive temperature; Potency, µM (titrated, usually from 46.1 µM), without a hit: at the highest dose activity change, negative = cytotoxicity, most hits filed as cytotoxic; 130,000 tested, 0.93% active; H1299-p53A138V at 32C, ATP luminescence viability, 24 h; AID 924;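 further: 0% = DMSO and -100% = full killing by reference compound; nearly all actives have a fitted effect of over 55% in size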
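ATP-content luminescence (ATPlite) read-out after 24 h compound exposure at 32C in H1299-p53A138V cells (600/well). Tested up to 46 uM. Normalized to DMSO (0%) and 100 uM tamoxifen (100% killing); Hill-fit AC50.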
* marks the source's active call; other numbers are inactive results; ? = inconclusive; nt = no result given; ! = a repeat was not active; [ ] = remark or other dose. A selection: hits, their analogues and other compounds. The true share with any hit is near 1.6%. The call rests on the fitted dose curve; in most records, active means well fitted curve in the direction sought with a large enough effect; inconclusive means small, poorly fitted or top-dose-only effect, or another doubt; inactive means no such curve, though single readings can be large; an effect the other way counts as inactive or inconclusive. Potency means the concentration at half of the fitted maximal effect.

SMILES | p53ts 39C tox | Peg3 imprint | p53ts 32C tox
O=C(NC1CCCC1)c1ccc2c(=O)n(Cc3ccccc3)c(SCc3ccccc3F)nc2c1 | -15% | -2%[10.9 µM] | 1%
CCOc1ccc(CN2CCN(Cc3ccc4c(c3)c3ccccc3n4CC)CC2)cc1 | ? | -19%[10.9 µM] | -10%
Cc1ccc(NC(=O)CCC(=O)N2Cc3ccccc3Oc3ncccc32)c(C)c1 | -16% | 19%[10.9 µM] | 10%
COc1cc2oc(-c3ccccc3)cc(=O)c2cc1O | 7.9µM* | -11% | ?
COc1ccc(S(=O)(=O)Nc2cccc(-c3ccc(N4CCC(C)CC4)nn3)c2)cc1OC | 2.5µM* | -16%[10.9 µM] | 3.2µM*
Cc1ccc2c(c1)c(=O)c(C(=O)c1ccccc1)cn2Cc1ccccc1F | -16% | -9%[10.9 µM] | -9%
Cc1cc2c(cc3c(SCc4cccc(F)c4)nnc(C)n32)o1 | -28% | -15%[10.9 µM] | -5%
CCOC(=O)c1c(C)nc2c(C#N)cnn2c1C | 6% | -2% | 3%
CCOC(=O)c1ccc(CN(Cc2ccccc2)S(=O)(=O)c2ccc(C)cc2)cc1 | -1% | -24%[10.9 µM] | -1%
CSc1cccc(NC(=O)C2CCCN(S(=O)(=O)c3ccc4c(c3)CCCN4C(C)=O)C2)c1 (centres undefined) | -22% | -8%[10.9 µM] | -3%
O=C(NCC1CCN(Cc2ccccc2F)CC1)Nc1ccc(F)c(Cl)c1 | -26% | -13%[10.9 µM] | 9%
CN(C)c1ccc(C(=O)Nc2nc3c(s2)CCCC3)cc1 | ? | -90% | ?
COc1cc(C(=O)Nc2cc(-c3nc4cc(C)ccc4o3)ccc2C)cc(OC)c1OC | ? | -15% | 13µM*
O=C1C=C(NCCc2cc(Br)c(O)c(Br)c2)C(=O)c2ncccc21 | ? | -40%[10.9 µM] | ?
CCC1CCCCN1S(=O)(=O)c1ccc(C(=O)Nc2sc3c(c2C(N)=O)CCC3)cc1 (centres undefined) | 9% | -10%[10.9 µM] | 15%
COc1ccc(N2CCN(S(=O)(=O)c3ccc(F)c(C(=O)Nc4ccccc4Cl)c3)CC2)cc1 | ? | -16%[10.9 µM] | ?
Cc1ccc(CNC(=O)C(C)n2nc(C)c3sc4ccccc4c3c2=O)cc1 (centres undefined) | ? | -27%[10.9 µM] | ?
Cc1ccc2c(c1)C(c1ccc(F)cc1)N(C(=O)C(C)C)CC(=O)N2 (centres undefined) | 17% | 9%[10.9 µM] | 5%
Cc1c(C(=O)Nc2ccc(C(=O)O)cc2)nnn1-c1ccccc1 | ? | -57%[10.9 µM] | 10µM*
CCN1CCN(C(=O)c2ccc3c(c2)N(Cc2cccc(F)c2)C(=O)c2ccccc2S3)CC1 | 2% | -6%[10.9 µM] | 7%
CCCN(c1ccccc1CC)S(=O)(=O)c1ccc2c(c1)CC(C)N2C(=O)C1CC1 (centres undefined) | -12% | -18%[10.9 µM] | 8%
COC1=CC(=O)C(C(=O)c2ccccc2)=CC1=O | ? | 18% | ?
COc1ccc(NC(=O)CCc2c(C)nn(-c3ccc(N4CCCCC4)nn3)c2C)cc1Cl | 10µM* | -29%[10.9 µM] | 16µM*
COc1ccc(C(=O)Nc2cc(OC)nc(OC)n2)cc1 | 10µM* | nt | 16µM*
COC(=O)c1ccc2c(=O)n(CCCCCC(=O)N3CCN(c4ccccc4)CC3)c(=O)[nH]c2c1 | ? | -8% | ?
SMILES | p53ts 39C tox | Peg3 imprint | p53ts 32C tox
O=C(NCCCN1CCN(c2ccccc2F)CC1)c1cc2c(s1)-c1ccccc1OC2 | 13µM* | -11%[10.9 µM] | ?
CCc1ccc(OCc2nc(-c3ccccn3)no2)c(Br)c1 | 10µM* | -77% | 16µM*
CC(CNC(=O)c1ccc(Cn2c(SCc3ccccc3)nc3cccnc32)cc1)c1ccccc1 (centres undefined) | nt | nt | -28%
O=C(Cc1cc(=O)[nH]c(=O)[nH]1)N1CCC(Cc2ccccc2)CC1 | ? | -15% | 10µM*
COc1ccc(Nc2nc3ccccc3nc2NS(=O)(=O)c2ccc(Cl)cc2)cc1OC | -12% | -16%[10.9 µM] | -4%
COc1ccc(NC(=O)CSc2nnc(NC(=O)NC3CCCCC3)s2)cc1OC | 7.9µM* | -8%[10.9 µM] | 10µM*
COCCNc1nc(-c2ccccc2CN(C)C)nc2ccccc12 | -5% | -21% | 5%
COc1ccccc1NC(=O)CSc1nnc2c3ccccc3n(C(C)C)c2n1 | -29% | -10%[10.9 µM] | -9%
Cc1ccccc1C(=O)N1CCCCC1CCN1CCCCC1 (centres undefined) | -25% | -13%[10.9 µM] | 1%
COc1ccc(/C=C/C(=O)Nc2ccc(Cl)c(Cl)c2)cc1OC | ? | -7%[10.9 µM] | ?
CC(C)c1ccc2c(c1)CC[C@@H]1[C@@](C)(CN)CCC[C@]21C | -11% | -6% | 1%
Cc1ccc(C)c(CNC(=O)CCn2cccn2)c1 | -19% | -15%[10.9 µM] | 3%
CCN(CC)C(=O)Cn1c(=O)cc(C)c2c(C)nn(-c3ccc(C)cc3)c21 | -15% | 8%[10.9 µM] | 11%
CCc1nnc(SCC(=O)N(C)c2ccccc2)c2cc3sccc3n12 | 25µM* | -9%[10.9 µM] | -1%
COc1ccccc1CNC(=O)CCCn1c(=O)c2ccccc2n(Cc2ccc(F)cc2)c1=O | -28% | -18%[10.9 µM] | -1%
COc1ccc2oc(=O)c(C(=O)Nc3ccc(C(=O)O)cc3)cc2c1 | -2% | ? | -2%
CCN(CC)S(=O)(=O)c1ccc2c(c1)c(=O)c(C(=O)NCc1ccccc1)cn2C | 3% | 12%[10.9 µM] | -12%
Cc1ccc(-c2nc(-c3ccccc3)no2)c(Cl)c1 | 7.9µM* | -82% | 5µM*
COCc1nn2cc(-c3ccc(C)cc3)nc2s1 | 13µM* | -24%[10.9 µM] | 10µM*
COCCOC(=O)c1[nH]c2c(c1C)C(=O)C(C(=O)OC)C(C)C2 (centres undefined) | 10µM* | -34% | 16µM*
Cn1c(CNC(=O)CSc2n[nH]c(-c3ccccc3Cl)n2)nc2ccccc21 | -26% | 21%[10.9 µM] | -23%
COc1cc(-c2cc(C(=O)N3CCN(c4ccccn4)CC3)c3ccccc3n2)cc(OC)c1OC | -9% | -11% | 14%
O=C(CSc1nnc(NC(=O)NC2CCCCC2)s1)Nc1ccccc1F | 10µM* | 7%[10.9 µM] | 10µM*
C=CCc1c(C)nc2nc(SCC(=O)Nc3ccc(C)c(C)c3)nn2c1C | 13µM* | -15%[10.9 µM] | -12%
Cc1ccc(NC(=O)Cn2cc(C(=O)C3CCCCC3)c3ccccc32)c(C)c1 | -25% | -8%[10.9 µM] | 15%
SMILES | p53ts 39C tox | Peg3 imprint | p53ts 32C tox
COc1ccc(-c2cc(C(=O)N3CCN(c4ccccn4)CC3)c3ccccc3n2)cc1 | 13µM* | -21% | 13µM*
COc1ccc(CCNC(=O)C(=O)NCC(c2ccc3c(c2)OCO3)N2CCOCC2)cc1OC (centres undefined) | -12% | -7%[10.9 µM] | -1%
O=C(NCCN1CCCCC1)c1ccc(Cn2c(SCc3ccccc3)nc3cccnc32)cc1 | 10µM* | -12%[10.9 µM] | 13µM*
CC(=O)c1cccc(NC(=O)c2nc3ccccc3n(C)c2=O)c1 | 1.6µM* | -45%[10.9 µM] | 2.2µM*
Cc1cc(NC(c2cccnc2)c2c(C)[nH]c3ccccc23)no1 (centres undefined) | 17% | -9% | 7%
CCOC(=O)C1CCN(C(=O)C2COc3ccccc3C2)CC1 (centres undefined) | -19% | 10%[10.9 µM] | 3%
Cc1ccc(NC2=CC(c3ccccc3F)N(c3ccc(C)cc3)C2=O)cc1 (centres undefined) | -28% | 14%[10.9 µM] | 15%
Cc1cn(C)c(CC(=O)N2CCN(c3ccc(F)cc3)CC2)c1C(=O)O | 11% | -8%[10.9 µM] | 4%
COc1ccc(Cn2c(CCC(=O)Nc3cccc(Cl)c3)nc3cccnc32)cc1 | -19% | 14%[10.9 µM] | -7%
CC/C(=C(\c1ccccc1)c1ccc(OCCN(C)C)cc1)c1ccccc1 | 32µM*! | -15% | 32µM*!
Cc1ccc(CNC(=O)CCCn2c(=O)c3ccccc3n(CC(=O)Nc3ccc(C)c(C)c3)c2=O)cc1 | ? | 9%[10.9 µM] | 13%
CCCc1oc2ccc(NS(=O)(=O)c3ccc(OC)cc3)cc2c1C(=O)OCC | ? | -23%[10.9 µM] | -2%
Cc1ccc(C(CC(=O)NCC2(c3ccccc3)CCCC2)c2ccccc2)c(O)c1 (centres undefined) | 16µM* | -5%[10.9 µM] | -27%
